A short description of test [1]: Quantitative highthroughput screen to assess conditional lethalithy of P12 Ichikawa cells grown in Human Plasma-Like Medium with dialyzed fetal bovine serum (HPLM+ds) (AID 1963879). Also: nearly all actives have a fitted effect of over 35% in size. Also: potency is read from the fitted curve at half-maximal effect. As to viability: series mostly up to about 46 µM. The note with it: Potency: viability. Summed up:
(§1)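 Each medium arm—HPLM with 10% dialyzed FBS, or RPMI1640 with 5 mM glucose and 10% untreated or dialyzed FBS—was screened against an 11-point, 3-fold compound titration for 48 h at 37 °C, with CellTiter-Glo luminescence as endpoint.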

The nature of test [2]: Quantitative highthroughput screen to assess conditional lethalithy of P12 Ichikawa cells grown in RPMI1640 with dialyzed fetal bovine serum (RPMI+ds) (AID 1963880).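 Also: 100% = DMSO wells and 0% = empty wells on each plate; nearly all actives have a fitted effect of over 35% in size.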 As to conditions: Potency: P12-Ichikawa viability. In a few lines: as §1
A short description of test [3]: Quantitative highthroughput screen to assess conditional lethalithy of P12 Ichikawa cells grown in RPMI1640 with untreated serum (RPMI+s) (AID 1963881). Also: nearly all actives have a fitted effect of over 35% in size. Also: potency is read from the fitted curve at half-maximal effect.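 As to viability: series mostly up to about 46 µM; 100% = DMSO wells and 0% = empty wells without cells.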 As to conditions: Potency: viability. Summed up:
as §1

Test [4] is described as follows: Quantitative highthroughput screen to assess conditional lethalithy of SEM cells grown in RPMI1640 with dialyzed fetal bovine serum (RPMI+ds) (AID 1963884). Also: nearly all actives have a fitted effect of over 35% in size. Also: potency is read from the fitted curve at half-maximal effect.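 As to viability: series mostly up to about 46 µM; 100% = DMSO control wells and 0% = empty wells without cells.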 Summed up: as §1
A short description of test [5]: Quantitative highthroughput screen to assess conditional lethalithy of SEM cells grown in Human Plasma-Like Medium with dialyzed fetal bovine serum (HPLM+ds) (AID 1963882). Also: nearly all actives have a fitted effect of over 35% in size. Also: potency is read from the fitted curve at half-maximal effect. As to viability: series mostly up to about 46 µM. Summed up: as §1
Test [6] can be described thus: Quantitative highthroughput screen to assess conditional lethalithy of NOMO1 cells grown in Human Plasma-Like Medium with dialyzed fetal bovine serum (HPLM+ds) (AID 1963878). Also: nearly all actives have a fitted effect of over 35% in size. Also: potency is read from the fitted curve at half-maximal effect.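 As to viability: 100% = DMSO wells and 0% = empty wells on each plate.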 In a few lines: as §1
The nature of test [7]: Quantitative highthroughput screen to assess conditional lethalithy of SEM cells grown in RPMI1640 with unreated serum (RPMI+s) (AID 1963883). Summed up: as §1
Test [8] in a line: Cellular viability qHTS for adrenocortical cancer (ACC) cell line SW-13 (AID 1963989). Also: nearly all actives have a fitted effect of over 65% in size. Also: potency is read from the fitted curve at half-maximal effect.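 As to activity (max response): cells grown in serum-free medium with ITS supplement; % is scaled to controls: 0 for no effect and ±100 for the full control effect.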 As to conditions: SW-13 ACC cells viability, CellTiter-Glo, 48 h; activity (max response): stronger effect = lower value. Summed up: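 48 h treatment, SW-13 in ITS/DMEM serum-free; doses up to 46 uM; readout CellTiter-Glo luminescence; curve fit four-parameter logistic.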
A short description of test [9]: Cellular viability qHTS for adrenocortical cancer (ACC) cell line NCI-H295R (AID 1963990). Also: nearly all actives have a fitted effect of over 60% in size. Also: potency is read from the fitted curve at half-maximal effect. In a few lines: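 Compound titrations (up to 46 uM final) are applied to NCI-H295R cultures for 48 h at 37C. Viable cell number is estimated by CellTiter-Glo signal, normalised to DMSO and doxorubicin controls.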

Results filed as inconclusive are left out. Unmarked numbers belong to inactive results. Active and inactive are the calls of the source. Calls follow the shape of the dose curve; as a rule, active = well fitted curve in the direction sought with a large enough effect; inconclusive = small, poorly fitted or top-dose-only effect, or another doubt; inactive = no such curve, though single readings can be large; an effect the other way counts as inactive or inconclusive.

As to `COc1ccc(CC2NCCc3cc(OC)c(OC)cc32)cc1OC` (stereo unspecified), the Potency result in [1], in test [2] and in [3] was “inactive” each time.
`O=C1CCC[C@@H]2[C@H]3CCCN4CCC[C@@H](CN12)[C@@H]34`: the Potency entry in test [1] and in [4] was “inactive” throughout.
With `c1ccc(CCCN2CCN(CCOC(c3ccccc3)c3ccccc3)CC2)cc1`, the Potency result in test [1] is “inactive”. For the same compound, the Potency in test [3] is 18.7 µM (active).
For the compound `CC(=CCCC1=CCC(C2=CC(=O)OC2O)OC1O)CCC1=C(C)CCCC1(C)C` (stereo unspecified), the Potency result in [1], in [2], in test [3], in [5] and in test [4] was “inactive” each time.
For `C[C@@H]1[C@@H](CC(C[C@H]2O[C@@H]3O[C@]4(C)CC[C@@H]5[C@H](C)CC[C@@H]([C@H]2C)[C@@]35OO4)C[S+](=O)([O-])c2ccc(COC(=O)N(C)C)cc2)O[C@@H]2O[C@]3(C)CC[C@H]4[C@H](C)CC[C@@H]1[C@@]24OO3` (stereo partly specified), the Potency in [6] was 0.418 µM (active); in [1], 3.32 µM (active); in test [5] it was 0.743 µM (active).
`c1ccc2c(CN3CCNCC3)cccc2c1`: the Potency entry in test [6] and in test [4] was “inactive” each time.
For `C=C[C@@H]1CN2CCC1C[C@@H]2[C@@H](O)c1ccnc2ccccc12` (stereo partly specified), the Potency entry in test [6], in test [1], in [2] and in test [5] was “inactive” in each case.
As for `Oc1ccc2c3c1O[C@H]1c4[nH]c5c(c4C[C@@]4(O)[C@@H](C2)N(CC2CC2)CC[C@]314)C[C@@]1(O)[C@H]2Cc3ccc(O)c4c3[C@@]1(CCN2CC1CC1)[C@H]5O4`, the Potency result in test [6], in test [1] and in test [5] was “inactive” each time.
On to `c1cc2c(cc1[C@H]1OC[C@H]3[C@H]1CO[C@H]3c1ccc3c(c1)OCO3)OCO2`, for which the Potency entry in test [3] is “inactive”.
On to `CC(C)[C@]12O[C@@H]1[C@@H]1O[C@]13[C@]1(O[C@H]1C[C@@H]1C4=C(CC[C@@]13C)C(=O)OC4)[C@H]2O`, for which the Potency in test [7] is 0.0012 µM (active).
With `C=CCON=C(C[C@H]1O[C@@H]2O[C@]3(C)CC[C@@H]4[C@H](C)CC[C@@H]([C@H]1C)[C@@]24OO3)[C@H]1O[C@@H]2O[C@]3(C)CC[C@H]4[C@H](C)CC[C@@H]([C@@H]1C)[C@@]24OO3`, the Potency in test [7] is 1.05 µM (active); in test [4], 0.935 µM (active).
Take `Cc1nc(-c2ccc(-c3ccc(C(=O)N4CCc5cc6c(cc54)C4(CCN(C)CC4)CO6)cc3)c(C)c2)no1`: the Potency result in test [4] was “inactive”.
Take `CN(C)CCc1c[nH]c2cccc(O)c12`: the activity (max response) in test [8] was 3.4%. Moreover, the Potency entry in test [9] was “inactive”.
Consider `Clc1ccc(CSC(Cn2ccnc2)c2ccc(Cl)cc2Cl)cc1` (stereo unspecified), for which the Potency in test [8] is 8.2 µM (active); in test [9], 4.11 µM (active).
As for `CC[C@@H](CO)NC(=O)[C@@H]1C=C2c3cccc4[nH]cc(c34)C[C@H]2N(C)C1`, the activity (max response) in [8] is -27.7%. Further, the Potency entry in [9] is “inactive”.
In the same order, the values of `CC1=C2C[C@H]3[C@@H](CC=C4C[C@@H](O)CC[C@@]43C)[C@@H]2CC[C@]12O[C@@H]1C[C@H](C)CN[C@H]1[C@H]2C` are -8.25% and “inactive”.
For `c1ccc(CN2CCNCC2)cc1`, in test [8], the activity (max response) is -9.53%. In test [9], the Potency result is “inactive”.
Consider `C=C[C@H]1CN2CCC1C[C@@H]2[C@@H](O)c1ccnc2ccccc12` (stereo partly specified), for which, in test [8], the activity (max response) was -20.5%. For the same compound, the Potency entry in test [9] was “inactive”.
Taken in the same sequence, the figures for `OC(c1ccccc1)(c1ccccc1)C1CCNCC1` were 1.1% and “inactive”.
Turning to `C[C@H](CN1CCOCC1)C(C(=O)N1CCCC1)(c1ccccc1)c1ccccc1`, the activity (max response) in [8] was -12.8%. The Potency entry in test [9] was “inactive”.
In the same order, the values of `CCCOC(=O)Cc1ccc(OCC(=O)N(CC)CC)c(OC)c1` are 10.7% and “inactive”.
Turning to `COc1cc(CC#N)cc(OC)c1OC`, the activity (max response) in test [8] was 12%. Also, the Potency entry in test [9] is “inactive”.
`Cc1ncc2n1-c1ccc(Cl)cc1C(c1ccccc1F)=NC2`: the activity (max response) in [8] is -18.8%. Moreover, the Potency result in [9] is “inactive”.
As to `CCOC(=O)c1cncn1C(C)c1ccccc1` (stereo unspecified), the activity (max response) in [8] is 4.76%. In test [9], the Potency result is “inactive”.
For the compound `CC[C@]1(O)CC[C@H]2[C@@H]3CCC4=CCCC[C@@H]4[C@H]3CC[C@@]21C`, the figures for the Potency in test [8] and in test [9] were 3.66 µM (active) and 2.91 µM (active), respectively.
Consider `O=C1OC(CCN2CCCCC2)OC1(c1ccccc1)c1ccccc1` (stereo unspecified), for which, in test [8], the activity (max response) was 2.23%. Besides, in test [9], the Potency was 25.9 µM (active).
Taken in the same sequence, the figures for `CC1COC2(c3ccccc3Cl)c3cc(Cl)ccc3NC(=O)CN12` (stereo unspecified) were -14.7% and 23.1 µM (active).
Consider `Cn1c(CCCCCCC(=O)NO)nc2cc(N(CCCl)CCCl)ccc21`, for which the values for the Potency in test [8] and in test [9] were 15.8 µM (active) and 8.91 µM (active), respectively.
Turning to `CN(C)CCc1c[nH]c2ccccc12`, the activity (max response) in test [8] is -12.4%. In addition, the Potency result in [9] is “inactive”.
In the same order, the values of `CC(C(O)c1ccccc1)N(C)C/C=C/c1ccccc1` (stereo unspecified) are -14.5% and “inactive”.
For the compound `CC(Cc1ccccc1)NCCn1cnc2c1c(=O)n(C)c(=O)n2C` (stereo unspecified), in test [8], the activity (max response) was -22.4%. Moreover, the Potency result in test [9] was “inactive”.
`CCN(CC)CCN1C(=O)CN=C(c2ccccc2F)c2cc(Cl)ccc21`: the activity (max response) in [8] was 2.24%. Also, the Potency result in test [9] is “inactive”.
Regarding `CN1C[C@@H](NS(=O)(=O)N(C)C)C[C@@H]2c3cccc4c3c(cn4C)C[C@H]21`, the activity (max response) in [8] was -2.7%. Moreover, the Potency entry in test [9] was “inactive”.
As to `COC(=O)c1cncn1C(C)c1ccccc1` (stereo unspecified), the activity (max response) in test [8] was -8.99%. In addition, the Potency result in test [9] is “inactive”.
Taken in the same sequence, the figures for `CCCN(CCC)C(=O)Cc1c(-c2ccc(Cl)cc2)nc2ccc(Cl)cn12` were -9.21% and “inactive”.
Taken in the same sequence, the figures for `C=C(C)[C@H]1CN[C@H](C(=O)O)[C@H]1CC(=O)O` were 7.33% and “inactive”.
`CCN[C@@H](C)Cc1ccccc1`: the activity (max response) in test [8] is -5.58%. Also, the Potency entry in test [9] is “inactive”.
Consider `C[C@]12CC[C@H]3[C@@H](CCC4=CC(=O)CC[C@@H]43)[C@@H]1CC[C@@H]2O`, for which the activity (max response) in [8] is 5.27%. Besides, the Potency result in test [9] is “inactive”.

The record behind these values is PubChem BioAssay (NCATS).
